Consider 22 compounds from PubChem BioAssay.

For test [1], the system named is XIP peptide (Xip251-270) binding. As to the kind of experiment: small-molecule binders of XIP peptide, primary screen, biochemical, small-molecule microarray, fluorescence 635/667 nm, 0.1 µg/mL protein (AID 1182). The following applies: fluorescent protein binding, 635 nm, higher = more signal, called active from +8 up or from −8 down.
A further test concerns XIP peptide (Xip251-270). As to the kind of experiment: small-molecule binders of XIP peptide, primary screen, biochemical, small-molecule microarray, fluorescence 635/667 nm, 0.5 µg/mL protein (AID 1183). As to conditions: small-molecule microarray binding, fluorescence 635 nm; higher = more signal.
Test [2] is described as follows: Plasmodium falciparum growth inhibition, primary screen, strain 3D7, DAPI fluorescence, 100 nL (AID 1184).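 Note: parasites grown inside human red blood cells in medium with human serum.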 The following applies: P. falciparum 3D7 growth, 3 d, higher = more signal.
For test [3], the target named is Homeobox protein Hox-A13 (Mus musculus) (UniProt Q62424). As to the kind of experiment: inhibitors of HoxA13-DNA binding, primary screen, biochemical, fluorescence polarization, labeled oligonucleotide (AID 1185). The following applies: 15 min, higher = more signal, called active from +8 up or from −8 down. (In general: Fluorescence polarisation rises when a labelled molecule tumbles more slowly, as on binding a larger partner.)

A short description of test [4]: inhibitors of hydroxyurea-induced Chk1 phosphorylation, primary screen, imaging, HeLa, phospho-Chk1 antibody, percent positive cells (AID 1186). As to conditions: hydroxyurea-induced phospho-Chk1 immunofluorescence imaging, higher = more signal.
Test [5] in a line: inhibitors of hydroxyurea-induced Chk1 phosphorylation, primary screen, imaging, HeLa, phospho-Chk1 nuclear intensity (AID 1187). The following applies: hydroxyurea-induced phospho-Chk1 immunofluorescence imaging, higher = more signal.

Activity calls are given as the source filed them. Unless noted, the rule behind the calls is not given here.

Homeobox protein Hox-A13 (Mus musculus), sequence (Q62424 whole entry, looked up): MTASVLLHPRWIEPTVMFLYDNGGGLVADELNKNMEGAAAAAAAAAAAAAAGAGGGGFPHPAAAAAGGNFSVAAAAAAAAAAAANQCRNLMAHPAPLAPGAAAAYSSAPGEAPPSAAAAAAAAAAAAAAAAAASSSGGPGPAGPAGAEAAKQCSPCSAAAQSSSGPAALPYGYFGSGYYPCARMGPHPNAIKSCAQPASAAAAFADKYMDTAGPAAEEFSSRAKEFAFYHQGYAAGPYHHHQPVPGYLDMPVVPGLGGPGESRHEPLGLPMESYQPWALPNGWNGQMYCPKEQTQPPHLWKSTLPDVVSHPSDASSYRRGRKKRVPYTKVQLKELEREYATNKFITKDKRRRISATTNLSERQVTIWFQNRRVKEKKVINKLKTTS

In the case of `CCOC(=O)C[C@H]1[C@H](OC(=O)Cc2ccc3c(c2)OCO3)[C@@H](NC(=O)C2CCCCC2)c2cc(OCCCO)ccc2N1C(=O)c1ccccc1`, the results for the composite z-score (in test [1]; in the test on XIP peptide (Xip251-270)) were -0.137 (inactive) and 0.514, respectively. Besides, the z-score was -0.201 in test [2], -3.57 (inactive) in test [3], -0.296 (inactive) in test [4] and -0.176 (inactive) in test [5].

For `CO[C@H]1O[C@H](CO)[C@@H](OC(=O)Nc2ccc3c(c2)OCO3)[C@H](OC(=O)Nc2ccc3c(c2)OCO3)[C@@H]1OC(=O)Nc1ccc2c(c1)OCO2`, the figures for the composite z-score (in test [1]; in the test on XIP peptide (Xip251-270)) were 1.12 (inactive) and 0.904, respectively. In addition, the z-score in test [2] is -2.31; in test [3], -4.7 (inactive); in test [4], -0.187 (inactive); in test [5] it was -0.119 (inactive).

Take `CCN(CC)c1ccc(N2CC=CC34O[C@@H]5/C=C\CCCOC(=O)C5[C@H]3C(=O)N(C(C)CO)[C@@H]4C2=O)cc1` (some centres not stated): the values for the composite z-score (in test [1]; in the test with XIP peptide (Xip251-270)) were -0.322 (inactive) and 0.213, respectively. Moreover, the z-score in test [2] was 0.226; in test [3] it was -5.97 (inactive); in test [4] it was 0.296 (inactive); in test [5] it was 0.804 (inactive).

For the compound `CCOC(=O)C[C@H]1[C@H](OC(=O)c2ccc(C(=O)c3ccccc3)cc2)[C@@H](NC(=O)c2ccc3ccccc3n2)c2cc(OCCCO)ccc2N1C(=O)Cc1ccc(OC)cc1`, the composite z-score in test [1] was -0.667 (inactive); in the test on XIP peptide (Xip251-270) it was -0.219. Further, the z-score in test [2] is -2.69; in test [3], -0.833 (inactive); in test [4] it was -0.824 (inactive); in test [5], -0.835 (inactive).

`CCCCCN1CC=CC23O[C@@H]4C=CCCOC(=O)C4[C@H]2C(=O)N(CCCCCCO)[C@@H]3C1=O` (some centres not stated): the figures for the composite z-score (in test [1]; with XIP peptide (Xip251-270)) were 0.592 (inactive) and -0.199, respectively. Further, the z-score was -0.103 in test [2], -4.59 (inactive) in test [3], -0.0991 (inactive) in test [4] and 0.155 (inactive) in test [5].

As to `CN(C)C(=O)[C@@]1(Cc2ccccc2)N=C(c2ccc(OCCCO)cc2)O[C@H]1c1ccccc1`, the values for the composite z-score (in test [1]; with XIP peptide (Xip251-270)) were 1.66 (inactive) and 0.444, respectively. The z-score is -1.58 in test [2], -6.14 (inactive) in test [3], -0.499 (inactive) in test [4] and -0.304 (inactive) in test [5].

Consider `CCOC(=O)C[C@H]1[C@H](OC(=O)c2cc3ccccc3oc2=O)[C@@H](NC(=O)c2ccc3ccccc3n2)c2cc(OCCCO)ccc2N1C(=O)Cc1ccc(OC)cc1`, for which the results for the composite z-score (in test [1]; with XIP peptide (Xip251-270)) were -0.816 (inactive) and 0.71, respectively. Also, the z-score is -1.42 in test [2], -3.15 (inactive) in test [3], 0.458 (inactive) in test [4] and -0.301 (inactive) in test [5].

In the case of `COCCOC(=O)N1C(=O)[C@@]2(c3cc(C#CC4=CCCCC4)ccc31)[C@H](c1ccccc1OCCO)N1[C@H](c3ccccc3)[C@H](c3ccccc3)OC(=O)[C@H]1[C@@H]2C(=O)N1CCN(c2ncccn2)CC1`, the composite z-score in test [1] was 0.735 (inactive); in the test with XIP peptide (Xip251-270), 0.55. Further, the z-score in test [2] is -1.86; in test [3], 1.02 (inactive); in test [4], -0.333 (inactive); in test [5], -0.385 (inactive).

For the compound `COC(=O)C1=CC(CCCO)=CC(c2cccs2)N(Cc2cccc(OC(F)(F)F)c2)C=C1C(=O)OC` (configuration not stated), the composite z-score in test [1] is 0.348 (inactive); in the test on XIP peptide (Xip251-270), 0.706. Further, the z-score in test [2] is -1.78; in test [3], -7.24 (inactive); in test [4], 0.128 (inactive); in test [5] it was 0.39 (inactive).

With `CCOC(=O)C[C@H]1[C@H](OC(=O)c2ccc(C(=O)c3ccccc3)cc2)[C@@H](NC(=O)c2ccc(-c3ccccc3)cc2)c2cc(OCCCO)ccc2N1C(=O)Cc1ccc(OC)cc1`, the composite z-score is -0.555 (inactive) in test [1] and -0.187 in the test with XIP peptide (Xip251-270). For the same compound, the z-score in test [2] was -0.75; in test [3], -1.41 (inactive); in test [4], 0.0183 (inactive); in test [5] it was 0.25 (inactive).

With `Cc1ccc(F)cc1S(=O)(=O)N[C@@H]1CCN(Cc2ccc(Br)cc2)C1`, the composite z-score in test [1] was -0.238 (inactive); with XIP peptide (Xip251-270) it was -0.192. In addition, the z-score in test [2] was -0.999; in test [3], -5.43 (inactive); in test [4], 0.0663 (inactive); in test [5], -0.335 (inactive).

As for `Cc1ccccc1C(O)C1C=CC2C(=O)NC(=O)C2N1Nc1ccccn1` (configuration not stated), the values for the composite z-score (in test [1]; in the test on XIP peptide (Xip251-270)) were 0.132 (inactive) and 0.11, respectively. Further, the z-score was -0.461 in test [2], -1.11 (inactive) in test [3], -0.0651 (inactive) in test [4] and -0.681 (inactive) in test [5].

For the compound `CCOC(=O)C1=C[C@@H](C(C)(C)C)N(S(=O)(=O)c2ccc(C)cc2)[C@H]1c1cccc2ccccc12`, the composite z-score in test [1] is -0.247 (inactive); with XIP peptide (Xip251-270), 0.236. The z-score is -1.93 in test [2], 0.961 (inactive) in test [3], 0.721 (inactive) in test [4] and 0.521 (inactive) in test [5].

Take `CN(C)C(=O)[C@@]1(Cc2ccccc2CN=[N+]=[N-])N=C(c2ccc(OCCCO)cc2)O[C@H]1c1ccccc1N=[N+]=[N-]`: the composite z-score in test [1] is 0.458 (inactive); in the test with XIP peptide (Xip251-270), 0.822. Also, the z-score in test [2] was -2.02; in test [3], -0.638 (inactive); in test [4], -0.0351 (inactive); in test [5], -0.336 (inactive).

As to `CCCC#C[Si](O[C@H](CC)c1cn([C@H](C)c2ccccc2)nn1)(C(C)C)C(C)C`, the composite z-score is 0.062 (inactive) in test [1] and 0.78 in the test on XIP peptide (Xip251-270). Moreover, the z-score is -0.285 in test [2], -0.652 (inactive) in test [3], -0.673 (inactive) in test [4] and -0.399 (inactive) in test [5].

As to `COc1cc2c(cc1O)C(C1CC1)N(Cc1cccc(OC(F)(F)F)c1)CC2` (configuration not stated), the figures for the composite z-score (in test [1]; in the test on XIP peptide (Xip251-270)) were 0.676 (inactive) and 0.651, respectively. In addition, the z-score in test [2] is -1.8; in test [3], -5.17 (inactive); in test [4] it was 0.433 (inactive); in test [5] it was 0.678 (inactive).

Consider `Cn1cccc1C(O)C1C=CC2C(=O)N(c3ccccc3)C(=O)C2N1Nc1ccccc1` (configuration not stated), for which the composite z-score in test [1] was 0.622 (inactive); in the test with XIP peptide (Xip251-270) it was 0.801. For the same compound, the z-score in test [2] was -0.255; in test [3] it was -4.04 (inactive); in test [4], 0.121 (inactive); in test [5], -0.436 (inactive).

In the case of `CC(CO)N1C(=O)[C@]2(C)C3C(=O)OCCC/C=C\[C@H]3OC23C=CCN(c2ccc(Cl)cc2)C(=O)[C@@H]13` (some centres not stated), the values for the composite z-score (in test [1]; in the test on XIP peptide (Xip251-270)) were -0.356 (inactive) and 0.725, respectively. Moreover, the z-score in test [2] is 0.416; in test [3], -3.59 (inactive); in test [4] it was 0.0747 (inactive); in test [5], 0.651 (inactive).

Turning to `C=CCN1Cc2ccccc2[C@@H]2OC(c3ccc(OCCCO)cc3)=N[C@]2(CC=C)C1=O`, the composite z-score is 0.887 (inactive) in test [1] and 0.794 in the test on XIP peptide (Xip251-270). The z-score in test [2] was -2.08; in test [3], -1.62 (inactive); in test [4], -0.675 (inactive); in test [5] it was -1.39 (inactive).

In the case of `CCC#CCN(Cc1ccccc1Br)[C@H](/C=C/C1CC1)[C@@H](O)Cc1ccccc1`, the composite z-score in test [1] was -0.243 (inactive); with XIP peptide (Xip251-270), 0.0059. Also, the z-score in test [2] was -3.17; in test [3] it was -0.634 (inactive); in test [4] it was -0.887 (inactive); in test [5] it was -0.875 (inactive).

With `COC(=O)[C@@]1(Cc2ccc(OC)cc2)[C@H]2c3cc(C(=O)N4CCCC4)n(CCc4c[nH]c5ccc(OC)cc45)c3C[C@H]2CN1C(=O)c1ccccc1`, the composite z-score in test [1] is 0.203 (inactive); in the test with XIP peptide (Xip251-270), 0.0718. For the same compound, the z-score is -1.71 in test [2], -2.82 (inactive) in test [3], 0.513 (inactive) in test [4] and 0.399 (inactive) in test [5].

Turning to `C=C(COC)/C(=C/C[C@H](OC(=O)c1ccncc1)c1ccccc1OCCO)c1cc(C(=O)OC)ccc1OC`, the results for the composite z-score (in test [1]; in the test with XIP peptide (Xip251-270)) were 0.0249 (inactive) and 0.12, respectively. The z-score in test [2] was -2.95; in test [3] it was -4.91 (inactive); in test [4] it was 0.127 (inactive); in test [5] it was 0.0857 (inactive).
